The supplement of paper PMC6555819

Columns and labels:
Assay in all cases: PBM binding z-score (relative to random genomic background probes); higher = stronger binding; sequences stand for … in GC…GCGATTGACAGCGTAGAATGAAGG
[1] = test system: FXR:RXRa (NR concentration 270 nM, RXRa partner concentration 90 nM)
How it was run: (§1)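 Binding z-scores take random background probes as their reference. They come from custom Agilent 4×180K protein-binding microarrays incubated 1 h with ligand-free nuclear receptor dimers, with antibodies against each partner (one per run) detecting binding. Scanned fluorescence was regression-normalized.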

[2] = test system: LXRa:RXRa (NR concentration 270 nM, RXRa partner concentration 90 nM)
How it was run: as §1

[3] = test system: LXRa homodimer (NR concentration 270 nM)
How it was run: as §1

[4] = test system: LXRb:RXRa (NR concentration 270 nM, RXRa partner concentration 90 nM)
How it was run: as §1

[5] = test system: LXRb homodimer (NR concentration 270 nM)
How it was run: as §1

[6] = test system: PPARa:RXRa (NR concentration 270 nM, RXRa partner concentration 90 nM)
How it was run: as §1

[7] = test system: PPARg:RXRa (NR concentration 180 nM, RXRa partner concentration 90 nM)
How it was run: as §1

[8] = test system: PPARg:RXRa 270nM:90nM, anti-RXR (NR concentration 270 nM, RXRa partner concentration 90 nM)
How it was run: as §1

[9] = test system: PPARg:RXRa 30nM:10nM, anti-RXR (NR concentration 30 nM, RXRa partner concentration 10 nM)
How it was run: as §1

[10] = test system: PPARg:RXRa 90nM:30nM, anti-RXR (NR concentration 90 nM, RXRa partner concentration 30 nM)
How it was run: as §1

Sequence | PBM binding z-score [1] | PBM binding z-score [2] | PBM binding z-score [3] | PBM binding z-score [4] | PBM binding z-score [5] | PBM binding z-score [6] | PBM binding z-score [7] | PBM binding z-score [8] | PBM binding z-score [9] | PBM binding z-score [10]
CAGACTAGGTCAGGGCCAGTATAGGAGGAACGTT | 1.14 | 0.664 | -0.52 | 0.152 | -0.575 | 2.57 | 3.84 | 3.65 | 1.04 | 2.5
ATCTCTAGGTAAAGTTCGGTGAAAGATCGATAGA | 0.889 | 1.94 | 0.491 | 0.602 | 0.935 | 1.22 | 1.55 | 2.48 | 1.27 | 2.34
CCTACTGGGCCAAAAGGGTCATTGATGCCGATAA | 2.19 | 2.17 | 0.372 | 2.58 | -0.642 | 3.78 | 3.54 | 4.35 | 1.7 | 3.87
ACTCGGAGGACAAAGGTCAGAGGTACGCCAGTGA | 4.04 | 4.06 | 1.7 | 3.26 | -0.137 | 5.14 | 7.26 | 6.74 | 4.88 | 7.16
TTACCAAGGTGAAGGCCGTTGATCCCTCTGTAGA | 0.294 | 0.227 | -0.606 | 0.138 | -0.941 | 1.33 | 0.354 | 1.33 | 0.659 | 0.916
ATATGTAGGTTACATCCGGGTCATTTAGGCTATG | 2 | 4.62 | 1.8 | 3.3 | 0.865 | 4.68 | 6.01 | 5.23 | 2.64 | 4.38
AGTCAAAGTTCATTAGGTAACGTAAGATTCAGCT | 5.94 | 6.16 | 5.2 | 3.29 | 1.67 | 4.63 | 6.37 | 6.16 | 3.38 | 5.54
TTACCAAGGTGAAGATCGTTGATCCCTCTGTAGA | 0.339 | 0.08 | -0.422 | 0.141 | -0.815 | 1.14 | 0.457 | 0.958 | 0.156 | 0.575
GCTGCTAGGTCATCTGATGGTCAGCTAAAGCTCG | 3.98 | 3.02 | 0.182 | 2.03 | 0.0879 | 3.39 | 1.96 | 2.82 | 0.263 | 1.59
CCCTACGGGTCACGAGGTTATAGCACGACGAGCG | 6.43 | 4.68 | 0.337 | 4.01 | -0.522 | 5.71 | 6.58 | 6.23 | 2.52 | 4.88
CGAACTTGGTCAGAACAGGACAGTGAAGGATGAT | -0.314 | -0.426 | -0.321 | -0.516 | -0.663 | -0.129 | 0.567 | -0.142 | -0.0842 | -0.55
CCTATTAGTTGCCCATAAGGGCAACCGAAGCTCG | 0.523 | 0.339 | 0.425 | 0.645 | 0.866 | 0.517 | 0.154 | 0.281 | -0.263 | 0.0446
CCGACTGTGGCAGAAAGGTTACCATACCATCCGG | 0.385 | 0.528 | 0.0726 | 0.75 | -0.636 | 2.16 | 2.03 | 3.65 | 1.73 | 3.6
TCTATTAGTTGATGAGGGCAACCGAAACAGCGGA | 0.667 | 0.683 | 0.18 | 0.607 | 0.412 | 1.07 | 0.347 | 2 | 3.62 | 2.83
ATCGAAAGGTCGAAGGTGATTATACCCACCCGAA | 4.31 | 3.69 | 0.425 | 2.92 | 0.626 | 4.48 | 4.21 | 4.47 | 2.33 | 3.99
GCTAGCAGGCCATTTGGGTCAGTCAATGACGGGC | -0.0631 | -0.302 | -0.489 | -0.399 | -1.6 | 0.666 | 0.221 | -0.137 | -0.663 | -0.371
AGATCGAGGGCACGCTGAGTTGATAGCAGAGTAG | 0.624 | 0.579 | -0.704 | 0.248 | -0.854 | 1.83 | 1.76 | 1.47 | 0.155 | 0.951
GCAACGAGGGCATTCGAGTTGATAGCATGGCGAT | 0.802 | 1.56 | -0.374 | 0.0313 | -0.641 | 1.15 | 0.475 | 0.0611 | -0.488 | -0.307
ACAGGCAGGTGAGTGAAGGTAACTCAGCTGGACG | 0.139 | -0.0924 | -0.455 | -0.499 | -0.66 | 0.119 | 0.199 | -0.206 | -0.505 | -0.636
GTACCAACGTGAATAGGTCGTTGATGAGTAGGCG | -0.282 | -0.216 | -0.491 | -0.2 | -0.829 | 0.267 | 0.588 | -0.017 | -0.124 | -0.176
CCTATTAGTTGACCATAAGCGCAACCGAAGCTCG | 0.497 | 0.827 | 0.899 | 1.04 | 1.41 | 0.528 | 0.326 | 0.456 | 0.0964 | 0.123
CCTTACGGGTCAAGGTTATGGCACGGGTGGTACG | 5.49 | 3.7 | 0.0981 | 2.81 | -0.233 | 4.86 | 4.26 | 4.73 | 1.8 | 3.51
CGAACTAGGTCAGAACAGGGCAGTGAAGGATGAT | 1.43 | 0.861 | -0.154 | 0.436 | -0.443 | 3.09 | 5.03 | 4.3 | 1.73 | 3.33
TCGAGTAGGTTACCAATGGGGCATTCGGCTTTCT | -0.107 | 1.22 | -0.464 | 0.357 | -0.96 | 0.808 | 0.00688 | 0.931 | 0.855 | 0.717
CATTACGGGTCACTGACAGGTTATAGCATTTGGA | 5.82 | 5.1 | 1.52 | 4.09 | 0.756 | 5.54 | 5.78 | 5.45 | 2.2 | 4.33
